From the supplement of paper PMC11006884
About 6,500 targets were measured; listed, in parts, are those with a hit and a random draw of the rest. About 2% of all pairs of compound and target were hits.

compound: COC(=O)C#Cc1ccccc1 [methyl 3-phenylpropiolate]; assay: log2 ratio of iodoacetamide-alkyne labeling of the cysteine site, DMSO over compound (competition); higher = stronger covalent engagement of the cysteine by the compound, active = 1 or more; conditions: 500 µM; treatment time 1 h; system: HEK293T cell lysate
In short: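 Reporter intensities give each cysteine's log2 competition ratio as the mean of control channels over the mean of compound channels. The samples were HEK293T lysate (2 mg/mL) given vehicle or electrophile (500 µM, 1 h, ambient temperature), then iodoacetamide alkyne (1 h), followed by click coupling to sCIP-TMT reagents, pooling, trypsin digestion overnight at 37 °C, streptavidin enrichment, acid elution, Orbitrap Eclipse LC-MS/MS with FAIMS and FragPipe quantification. Duplicate channels and three replicates were run, and cysteines quantified in only one replicate were discarded.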

Chain of UniProt O43823 (O43823 whole entry, looked up): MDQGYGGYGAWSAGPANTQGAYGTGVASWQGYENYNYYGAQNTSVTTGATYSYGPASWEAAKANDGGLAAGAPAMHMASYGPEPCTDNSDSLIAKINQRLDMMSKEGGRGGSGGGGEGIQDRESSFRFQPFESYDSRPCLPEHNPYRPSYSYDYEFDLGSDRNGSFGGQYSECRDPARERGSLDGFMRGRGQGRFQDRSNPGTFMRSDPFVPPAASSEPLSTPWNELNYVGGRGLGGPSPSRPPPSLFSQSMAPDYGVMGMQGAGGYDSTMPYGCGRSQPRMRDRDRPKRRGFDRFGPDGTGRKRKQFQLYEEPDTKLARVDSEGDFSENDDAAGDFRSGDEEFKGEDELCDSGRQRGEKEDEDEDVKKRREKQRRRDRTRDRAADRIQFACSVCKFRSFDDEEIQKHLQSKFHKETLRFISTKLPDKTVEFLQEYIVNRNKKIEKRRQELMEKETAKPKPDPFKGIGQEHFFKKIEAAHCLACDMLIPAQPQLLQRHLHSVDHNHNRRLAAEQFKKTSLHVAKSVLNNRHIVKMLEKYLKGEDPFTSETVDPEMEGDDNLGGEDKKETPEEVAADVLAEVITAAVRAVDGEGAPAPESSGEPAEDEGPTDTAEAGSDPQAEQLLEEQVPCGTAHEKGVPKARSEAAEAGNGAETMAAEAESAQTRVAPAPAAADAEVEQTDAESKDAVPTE
Chain of UniProt O60551 (O60551 whole entry): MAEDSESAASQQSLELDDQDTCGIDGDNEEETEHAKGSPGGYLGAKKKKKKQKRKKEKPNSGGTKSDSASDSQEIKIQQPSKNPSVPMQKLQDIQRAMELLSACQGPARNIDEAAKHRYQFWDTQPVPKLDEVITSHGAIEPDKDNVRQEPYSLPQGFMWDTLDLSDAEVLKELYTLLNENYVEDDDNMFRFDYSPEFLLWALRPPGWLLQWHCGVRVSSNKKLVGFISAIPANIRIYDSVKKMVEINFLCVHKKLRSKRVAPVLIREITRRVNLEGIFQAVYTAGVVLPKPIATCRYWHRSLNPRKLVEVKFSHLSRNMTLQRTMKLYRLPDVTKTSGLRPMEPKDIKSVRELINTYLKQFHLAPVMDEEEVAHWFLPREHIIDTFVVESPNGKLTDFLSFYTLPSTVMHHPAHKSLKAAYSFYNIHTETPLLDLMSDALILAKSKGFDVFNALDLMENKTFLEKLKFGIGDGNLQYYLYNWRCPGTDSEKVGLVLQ
Chain of UniProt O60343 (O60343 whole entry, looked up): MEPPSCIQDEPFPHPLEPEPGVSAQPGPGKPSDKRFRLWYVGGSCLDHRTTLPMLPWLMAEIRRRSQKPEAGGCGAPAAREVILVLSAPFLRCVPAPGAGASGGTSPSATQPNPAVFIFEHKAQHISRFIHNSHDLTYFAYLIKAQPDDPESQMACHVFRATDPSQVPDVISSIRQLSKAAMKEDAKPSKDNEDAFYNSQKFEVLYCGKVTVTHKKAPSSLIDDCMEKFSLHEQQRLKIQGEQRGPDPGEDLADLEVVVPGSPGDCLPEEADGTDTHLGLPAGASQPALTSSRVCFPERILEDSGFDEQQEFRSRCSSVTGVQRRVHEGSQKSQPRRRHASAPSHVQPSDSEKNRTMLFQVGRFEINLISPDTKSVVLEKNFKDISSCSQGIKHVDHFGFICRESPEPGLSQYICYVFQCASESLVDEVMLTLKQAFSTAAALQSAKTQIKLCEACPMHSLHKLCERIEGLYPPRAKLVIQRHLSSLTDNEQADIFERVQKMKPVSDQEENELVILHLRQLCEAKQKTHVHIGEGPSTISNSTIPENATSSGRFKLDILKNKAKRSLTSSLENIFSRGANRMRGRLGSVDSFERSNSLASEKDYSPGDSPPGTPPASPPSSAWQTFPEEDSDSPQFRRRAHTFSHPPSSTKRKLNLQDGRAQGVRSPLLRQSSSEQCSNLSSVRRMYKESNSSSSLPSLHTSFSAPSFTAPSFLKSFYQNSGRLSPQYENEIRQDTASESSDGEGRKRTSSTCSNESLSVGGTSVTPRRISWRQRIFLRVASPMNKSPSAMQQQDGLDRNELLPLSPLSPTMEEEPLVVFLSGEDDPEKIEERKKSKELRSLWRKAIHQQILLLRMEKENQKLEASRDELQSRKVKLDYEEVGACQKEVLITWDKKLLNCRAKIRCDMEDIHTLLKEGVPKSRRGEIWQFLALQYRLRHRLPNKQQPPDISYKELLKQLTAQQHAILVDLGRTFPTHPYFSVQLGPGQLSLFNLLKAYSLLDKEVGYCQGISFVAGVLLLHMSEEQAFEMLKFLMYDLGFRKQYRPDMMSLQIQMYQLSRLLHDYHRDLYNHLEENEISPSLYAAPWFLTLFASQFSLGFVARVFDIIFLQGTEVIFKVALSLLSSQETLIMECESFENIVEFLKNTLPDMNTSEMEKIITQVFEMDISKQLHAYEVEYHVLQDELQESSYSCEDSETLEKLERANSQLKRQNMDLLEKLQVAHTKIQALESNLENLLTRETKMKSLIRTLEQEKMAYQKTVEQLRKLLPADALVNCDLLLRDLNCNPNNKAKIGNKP
Chain of UniProt O00244 (O00244 whole entry, looked up): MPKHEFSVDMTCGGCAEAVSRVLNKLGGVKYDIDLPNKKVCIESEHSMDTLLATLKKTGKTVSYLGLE
Chain of UniProt O60832 (O60832 whole entry): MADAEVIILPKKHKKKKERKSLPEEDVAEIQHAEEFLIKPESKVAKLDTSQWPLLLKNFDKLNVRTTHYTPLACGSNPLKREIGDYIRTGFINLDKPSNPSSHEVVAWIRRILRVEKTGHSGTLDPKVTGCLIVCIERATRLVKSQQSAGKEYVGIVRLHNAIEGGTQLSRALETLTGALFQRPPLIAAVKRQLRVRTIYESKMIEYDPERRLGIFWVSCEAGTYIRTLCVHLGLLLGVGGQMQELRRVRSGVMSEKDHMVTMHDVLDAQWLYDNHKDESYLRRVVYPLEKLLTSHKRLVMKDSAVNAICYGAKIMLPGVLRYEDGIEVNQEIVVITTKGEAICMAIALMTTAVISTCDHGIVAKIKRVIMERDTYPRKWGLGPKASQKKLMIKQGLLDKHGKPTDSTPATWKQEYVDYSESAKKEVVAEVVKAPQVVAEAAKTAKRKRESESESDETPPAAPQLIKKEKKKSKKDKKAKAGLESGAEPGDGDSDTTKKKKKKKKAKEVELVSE
Chain of UniProt O14662 (O14662 whole entry): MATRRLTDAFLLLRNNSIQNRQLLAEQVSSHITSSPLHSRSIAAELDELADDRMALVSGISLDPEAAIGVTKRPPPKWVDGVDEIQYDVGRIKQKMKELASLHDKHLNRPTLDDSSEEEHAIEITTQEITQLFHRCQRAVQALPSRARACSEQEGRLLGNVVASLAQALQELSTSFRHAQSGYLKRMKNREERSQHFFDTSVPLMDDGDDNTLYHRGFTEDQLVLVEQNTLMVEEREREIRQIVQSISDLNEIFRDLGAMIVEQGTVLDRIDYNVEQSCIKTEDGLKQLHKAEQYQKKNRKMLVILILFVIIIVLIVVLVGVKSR
Chain of UniProt O15381 (O15381 whole entry, looked up): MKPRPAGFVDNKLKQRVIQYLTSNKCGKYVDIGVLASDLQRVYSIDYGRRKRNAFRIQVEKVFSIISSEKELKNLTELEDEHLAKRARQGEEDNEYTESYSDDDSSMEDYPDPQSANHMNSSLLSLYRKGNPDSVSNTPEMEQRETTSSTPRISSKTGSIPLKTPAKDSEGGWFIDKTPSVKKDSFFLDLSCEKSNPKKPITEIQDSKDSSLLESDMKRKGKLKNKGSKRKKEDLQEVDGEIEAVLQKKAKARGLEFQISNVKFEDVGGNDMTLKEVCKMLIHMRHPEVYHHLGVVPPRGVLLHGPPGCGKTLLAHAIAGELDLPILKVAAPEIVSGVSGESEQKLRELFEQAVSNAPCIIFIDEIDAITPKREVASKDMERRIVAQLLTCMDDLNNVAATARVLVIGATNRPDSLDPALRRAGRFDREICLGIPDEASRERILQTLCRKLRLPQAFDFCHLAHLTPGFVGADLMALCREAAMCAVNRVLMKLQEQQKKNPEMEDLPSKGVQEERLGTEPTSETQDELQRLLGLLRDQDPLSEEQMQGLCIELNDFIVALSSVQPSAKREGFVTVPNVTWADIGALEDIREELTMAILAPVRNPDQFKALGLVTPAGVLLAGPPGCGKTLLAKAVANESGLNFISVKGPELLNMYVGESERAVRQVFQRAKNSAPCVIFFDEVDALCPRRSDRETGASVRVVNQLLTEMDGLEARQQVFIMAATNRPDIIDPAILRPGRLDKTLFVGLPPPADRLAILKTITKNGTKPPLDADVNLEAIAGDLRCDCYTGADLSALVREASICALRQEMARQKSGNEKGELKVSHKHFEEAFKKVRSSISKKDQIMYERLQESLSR
Chain of UniProt O43164 (O43164 whole entry): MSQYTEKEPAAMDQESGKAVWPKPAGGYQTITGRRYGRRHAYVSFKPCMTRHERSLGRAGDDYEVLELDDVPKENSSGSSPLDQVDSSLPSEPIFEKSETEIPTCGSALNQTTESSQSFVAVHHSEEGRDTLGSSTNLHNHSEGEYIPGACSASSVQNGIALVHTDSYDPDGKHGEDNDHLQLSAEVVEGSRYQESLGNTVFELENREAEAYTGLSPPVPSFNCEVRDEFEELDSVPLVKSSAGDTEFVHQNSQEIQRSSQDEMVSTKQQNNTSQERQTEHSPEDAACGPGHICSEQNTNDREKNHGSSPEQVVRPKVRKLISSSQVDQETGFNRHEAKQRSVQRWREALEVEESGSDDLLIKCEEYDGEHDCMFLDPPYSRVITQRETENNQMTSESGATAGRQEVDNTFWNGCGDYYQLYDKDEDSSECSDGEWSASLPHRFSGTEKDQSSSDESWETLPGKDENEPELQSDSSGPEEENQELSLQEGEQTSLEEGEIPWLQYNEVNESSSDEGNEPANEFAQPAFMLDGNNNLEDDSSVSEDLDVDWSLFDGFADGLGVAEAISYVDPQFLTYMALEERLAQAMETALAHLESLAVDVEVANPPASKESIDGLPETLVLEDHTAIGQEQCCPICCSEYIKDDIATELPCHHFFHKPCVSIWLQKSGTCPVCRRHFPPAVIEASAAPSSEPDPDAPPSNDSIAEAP

Row | Target | log2 ratio of iodoacetamide-alkyne labeling
1 | DKC1 C74 (UniProt O60832) | 0.427 (inactive)
2 | PFAS C606 (UniProt O15067) | 1.53 (active)
3 | ATP6V1G1 C104 (UniProt O75348) | 0.03 (inactive)
4 | FANCG C417 (UniProt O15287) | 0.36 (inactive)
5 | ATOX1 C12 (UniProt O00244) | 1.27 (active)
6 | UniProt A0MZ66_C565 | 0.734 (inactive)
7 | PJA2 C224 (UniProt O43164) | 0.22 (inactive)
8 | PHGDH C369 (UniProt O43175) | 1.78 (active)
9 | EIF5B C720 (UniProt O60841) | 0.266 (inactive)
10 | SF3B1 C1059 (UniProt O75533) | 0.247 (inactive)
11 | GEMIN2 C63 (UniProt O14893) | 0.211 (inactive)
12 | NMT2 C104 (UniProt O60551) | 0.453 (inactive)
13 | UniProt O15042_C291 | 1 (active)
14 | UniProt O00148_C62 | 0.591 (inactive)
15 | NVL C391 (UniProt O15381) | 0.0922 (inactive)
16 | UniProt O75153_C1196 | 0.492 (inactive)
17 | IDH3B C233 (UniProt O43837) | 0.394 (inactive)
18 | FLNB C660 (UniProt O75369) | 0.476 (inactive)
19 | POM121C C438 (UniProt A8CG34) | 1.04 (active)
20 | FLNB C455 (UniProt O75369) | 1.24 (active)

Row | Target | log2 ratio of iodoacetamide-alkyne labeling
21 | ARHGEF11 C1166 (UniProt O15085) | 0.618 (inactive)
22 | TBC1D4 C6 (UniProt O60343) | 0.373 (inactive)
23 | NUP155 C704 (UniProt O75694) | 0.168 (inactive)
24 | O15320_C147 (UniProt Q96PC5+O15320) | -0.197 (inactive)
25 | A0AVT1_C347 | 2.27 (active)
26 | EPB41L2 C424 (UniProt O43491) | 0.17 (inactive)
27 | TRAFD1 C482 (UniProt O14545) | 1.55 (active)
28 | NPM3 C105 (UniProt O75607) | 0.636 (inactive)
29 | DNM1L C446 (UniProt O00429) | 0.102 (inactive)
30 | AKAP8 C275 (UniProt O43823) | 1.06 (active)
31 | UniProt O43303_C535 | 0.837 (inactive)
32 | PSIP1 C204 (UniProt O75475) | 0.31 (inactive)
33 | TMEM189 C22 (UniProt A5PLL7) | 1.52 (active)
34 | PPFIA2 C143 (UniProt O75334) | -0.214 (inactive)
35 | PGP C297 (UniProt A6NDG6) | 1.17 (active)
36 | EIF5B C853 (UniProt O60841) | 1 (active)
37 | UniProt O75947_C101 | 0.98 (inactive)
38 | ANKRD28 C701 (UniProt O15084) | 0.336 (inactive)
39 | STX16 C150 (UniProt O14662) | 0.0256 (inactive)
